Screen size: about 2,300 compounds; about 1,400 (61%) were called active. About 29% were inconclusive and are not listed. So high a share suggests a set chosen from earlier hits. Some of the results follow. Values without a mark were called inactive. The call rests on the fitted dose curve; in most records, active means well fitted inhibition curve with a large enough effect; inconclusive means small, poorly fitted or top-dose-only effect, or effect the other way; inactive means no such curve, though single readings can be large or run the other way.
experiment: Confirmation screen for delayed death inhibitors of the malarial parasite plastid, 96 hour incubation; further: nearly all actives have a fitted effect of over 60% in size; conditions: P. falciparum luciferase growth in erythrocytes; series mostly up to 28.7 µM; activity change, negative = inhibition: at the top concentration
How it was run: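 Erythrocytes infected with luciferase-expressing P. falciparum (2% hematocrit, 0.1% parasitemia final) in RPMI 1640 with 0.5% Albumax, exposed to compounds 96 h at 37 C, 5% CO2. Growth inhibition read as decreased luciferase luminescence.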
On the % scale 0 is the no-effect control and ±100 the full control effect; potency means the concentration at half of the fitted maximal effect.

Structure (SMILES)	activity change, negative = inhibition [%]	Potency
Cc1cc(NC(=O)CSc2sc3c(O)cc(=O)[nH]c3c2C#N)ccc1Br		5.62 µM (active)
CCCCN(C)C(=O)C1CCC(CNS(=O)(=O)c2ccc3c(c2)CC(C)N3C(=O)C2CC2)CC1 (stereo unspecified)		5.62 µM (active)
COCCNC(=O)/C(C#N)=C/C=C/c1ccccc1[N+](=O)[O-]		10 µM (active)
COc1cccc(/C=C/C(=O)c2ccc(NS(=O)(=O)c3ccc(C)cc3)cc2)c1		15.8 µM (active)
CN(C)c1cc[n+](CC(=O)Nc2ccc(OC(F)F)cc2)cc1		1.58 µM (active)
CSc1ccccc1OCc1cc(C(=O)N(C)CCc2c(C)n[nH]c2C)no1		10 µM (active)
Cc1ccc(CNS(=O)(=O)c2ccc(C)s2)cc1	25.7	
CCOC(=O)CN1C(=O)/C(=C/c2c(F)cccc2Cl)Oc2ccccc21		12.6 µM (active)
O=C(COC(=O)c1c2c(nc3ccccc13)CCN(Cc1ccccc1)C2)Nc1c(F)cccc1F		5.01 µM (active)
CCN1C(=O)[C@@H]2[C@@H](c3ccc(SC4CCCCC4)c(OC)c3)N3CCC[C@@]3(C(=O)OC)[C@@H]2C1=O		2.51 µM (active)
CC(C)(C)c1nc(SCC(=O)Nc2ccc(N3CCOCC3)cc2)c2ccccc2n1		8.91 µM (active)
CC(NC(=O)c1ccc([N+](=O)[O-])o1)C12CC3CC(CC(C3)C1)C2 (stereo unspecified)		6.31 µM (active)
O=C(NC1CCCN(Cc2ccc(Cl)cc2)C1)c1cnc2ccccn2c1=O (stereo unspecified)		11.2 µM (active)
CC(C)(C)OC(=O)CNC(=O)c1[nH]cnc1C(=O)NC1CCN(C(=O)OC(C)(C)C)CC1		12.6 µM (active)
O=C(Oc1nsnc1N1CCCCC1)N1CCOCC1		10 µM (active)
CN(CCNC(=O)c1ccc(CS(=O)(=O)c2ccc(Br)cc2)o1)CCc1ccccc1		2 µM (active)
Cc1ccc(C)c(N2CCN(S(=O)(=O)c3ccc4c(c3)NC(=O)CS4)CC2)c1		8.91 µM (active)
O=S(=O)(c1ccc(OCC(O)CN2CCN(c3ccc(F)cc3)CC2)cc1)N1CCOCC1 (stereo unspecified)		12.6 µM (active)
CC(C)OCCCNc1ncnc2c1[nH]c1ccc(F)cc12		4.47 µM (active)
CCCC1O[C@@H]2CC3C4CCC5=CC(=O)C=C[C@]5(C)C4C(OC(C)=O)C[C@]3(C)[C@]2(C(=O)COC(C)=O)O1 (stereo partly specified)		1.41 µM (active)
Clc1ccccc1Cn1c(/C=C/c2ccco2)nc2ccccc21		11.2 µM (active)
C[n+]1ccn(CC(=O)c2ccc(Cl)cc2)c1		14.1 µM (active)
CSc1nnc(C)c(=O)[nH]1	-5.97	

Structure (SMILES)	activity change, negative = inhibition [%]	Potency
Nc1nc(CCl)nc(N(c2ccccc2)c2ccccc2)n1		1.41 µM (active)
COc1ccc2c(c1OC)C(=O)OC2Nc1nc(-c2ccccc2)cs1 (stereo unspecified)	-104	
N=C1S/C(=C\c2ccco2)C(=O)N1c1nccs1		12.6 µM (active)
CC(=O)N1CCSc2ccc(S(=O)(=O)Nc3ccc(C)cc3)cc21		12.6 µM (active)
COc1cc(NCc2ccc3nc(N)nc(N)c3c2C)cc(OC)c1OC		0.199 µM (active)
CCC(=O)N1CCc2cc(Br)cc(S(=O)(=O)NCc3ccco3)c21		12.6 µM (active)
O=C(C1=C[C@@H](c2csc3ccccc23)C[C@@H](OCCCCO)O1)N1CCN(Cc2ccc3c(c2)OCO3)CC1		3.98 µM (active)
Cc1nc(-c2ccccn2)sc1C(=O)Nc1ccc(Cl)c(Cl)c1	-23	
N#C/C(=C\c1coc2ccccc2c1=O)C(N)=S		11.2 µM (active)
Cc1ccc2nc(CNC(=O)C3CCC(=O)N(Cc4ccccc4F)C3)cn2c1 (stereo unspecified)		11.2 µM (active)
CCCOc1ccc(/C=C/C(=O)NC2CCCCC2)cc1OC		15.8 µM (active)
O=C(Nc1nnc(SCc2ccc(F)cc2)s1)c1ccccn1		2.82 µM (active)
CCCCNC(=O)c1onc(CSc2ccccc2C)c1C(=O)O	-24.1	
CCc1nn2c(=O)cc(COc3cccc(NC(=O)c4ccco4)c3)nc2s1		10 µM (active)
COc1ccc(CCNC(=O)C(=O)NCC2OCCN2S(=O)(=O)c2ccc3c(c2)OCCO3)cc1OC (stereo unspecified)		11.2 µM (active)
COc1ccccc1/C=C/C(=O)/C=C/c1ccccc1O		1 µM (active)
COC(=O)c1ccc(NC(=O)C[n+]2ccccc2C)cc1		12.6 µM (active)
CN1C[C@@H]2C[C@H]1CN2c1cc2c(cc1F)c(=O)c(C(=O)O)cn2C1CC1		2 µM (active)
COc1cc(C(=O)/C=C/c2cccnc2)ccc1O		5.01 µM (active)
CCCN1CCN(CCCNC(=O)c2cc3c(s2)-c2c(C)cccc2OC3)CC1		12.6 µM (active)
CC(=O)N1CCN(S(=O)(=O)c2cccc(C(=O)NCCC3=CCCCC3)c2)CC1		12.6 µM (active)
CCCN1CCc2c(sc3nc(SCC)n(-c4ccc(OC)cc4)c(=O)c23)C1		0.316 µM (active)
CCOC(=O)c1c(NC(=O)CSc2ccccc2C(=O)O)sc(C)c1C	-10	

Structure (SMILES)	activity change, negative = inhibition [%]	Potency
COc1cc2c(cc1OC)CN(C(=O)COc1ccccc1C#N)CC2	-97.4	
Cn1c(CCn2ccccc2=O)nc2cc(NC(=O)COc3ccccc3)ccc21		10 µM (active)
COC(=O)C(NC(=O)c1ccccc1C)(Nc1ncc(S(=O)(=O)c2ccc([N+](=O)[O-])cc2)s1)C(F)(F)F (stereo unspecified)		3.16 µM (active)
Cc1cccc(-n2ccc(=O)c(C(=O)Nc3ccc(S(=O)(=O)N4CCOCC4)cc3)n2)c1		5.01 µM (active)
CCOc1ccccc1CNC(=O)c1cc2oc3ccccc3c2n1CC		12.6 µM (active)
Cc1cccc(Oc2nc3ccccn3c(=O)c2/C=C(\C#N)C(=O)NC2CCS(=O)(=O)C2)c1C (stereo unspecified)		12.6 µM (active)
CCOc1ccc(/C=N/OCC(=O)Nc2ccc(OCc3ccccc3)cc2)cc1OC		3.55 µM (active)
CC(Oc1ccccc1F)C(=O)Nc1ccc2ccccc2c1 (stereo unspecified)	11.9	
O=[N+]([O-])c1c(Nc2ccccc2O)cc(Cl)c2nonc12		3.55 µM (active)
CC1(C)CC(=O)C2=C(C1)OC1=C(C(=O)CC(C)(C)C1)C2c1ccc(O)cc1O		7.08 µM (active)
N#Cc1ncc(-c2ccc3c(c2)OCCOCCOCCOCCOCCO3)nc1C#N		12.6 µM (active)
O=C1/C(=C/c2ccccc2F)SC(=S)N1CC(=O)N1CCCCC1c1cccnc1 (stereo unspecified)		10 µM (active)
Cc1ccc2c(c1)cc(C(=O)NCc1ccccc1)n2C	5.14	
CC(C)C(=O)N1CCN(c2ccc(NC(=O)c3ccco3)cc2Cl)CC1		6.31 µM (active)
CC(C)[C@H](NC(=O)[C@@H]1Cc2c([nH]c3ccccc23)C2c3ccccc3C(=O)N21)C(=O)N1CCC[C@@H]1C(=O)O (stereo partly specified)		14.1 µM (active)
COc1ccc(Cn2c(-c3ccc(Br)cc3)c[n+]3ccccc23)cc1		0.562 µM (active)
O=C(CSc1c2c(nc3ccc(Cl)cc13)CCCC2)NCCCN1CCOCC1		10 µM (active)
CCCSc1nc2c(cnn2-c2ccccc2)c(=O)[nH]1	-11.6	
O=C(CNC(=O)c1cccc(F)c1)N/N=C/c1ccc([N+](=O)[O-])s1	-105	
C[C@H]1CN=C2N(CCNC(=O)CCC3CCCCC3)[C@H](Cc3ccc(O)cc3)CN21		6.31 µM (active)
CCN(CC)S(=O)(=O)c1ccc(C2=NOC3(C2)N(C)c2ccccc2C3(C)C)cc1 (stereo unspecified)		12.6 µM (active)
COc1ccc2c(CC(=O)OCC(=O)Nc3cccc(S(N)(=O)=O)c3)coc2c1	-6.15	
COc1ccccc1CNC(=O)CN1C(=O)NC(c2ccccc2)(c2ccc(C)c(C)c2)C1=O (stereo unspecified)		12.6 µM (active)

Structure (SMILES)	activity change, negative = inhibition [%]	Potency
COc1ccc(N(CC(=O)NCCSCc2ccc(C)cc2)S(=O)(=O)c2ccccc2)cc1		12.6 µM (active)
O=C(Nc1ccc(Cl)cc1)c1ccc(CN2CCc3ccccc3C2)cc1		14.1 µM (active)
Cc1c(CN2CCC(CO)(CCOc3ccccc3)CC2)[nH]c2ccc(Cl)cc12		5.62 µM (active)
Cc1[nH]c(=O)c(C(=O)/C=C/c2ccccc2)c2c1CCCC2		4.47 µM (active)
COc1cc2c(cc1OC)CN(Cc1cc(=O)oc3c(C)c(C)ccc13)CC2		15.8 µM (active)
CCc1noc(C)c1C(=O)N1CCC(CCC(=O)Nc2cccc(C)c2)CC1		6.31 µM (active)
O=C(/C=C/c1cccs1)Nc1sc2c(c1C(=O)O)CCCC2	1.27	
O=C(CNC(=O)c1ccco1)OCC(=O)c1ccccc1	-20.9	
COc1ccc(CN2CCN(C(=O)CCC(=O)Nc3nnc(C4CCCCC4)s3)CC2)cc1F		10 µM (active)
Cn1c(=O)c2c([nH]c(=O)n2C)n(C)c1=O	-20.4	
O=C(c1ccsc1)N1CCCC(N2CCN(c3cccc(C(F)(F)F)c3)CC2)C1 (stereo unspecified)		12.6 µM (active)
c1ccn2cc(C34CC5CC(CC(C5)C3)C4)nc2c1		12.6 µM (active)
Cn1nc([N+](=O)[O-])nc1Sc1nnc(-c2ccccc2)o1		11.2 µM (active)
Cc1cc(-c2ccc(C(C)C)c(S(=O)(=O)NCc3ccco3)c2)on1		14.1 µM (active)
COc1ccc(CSC2=NCCN2)cc1Br		12.6 µM (active)
CCCc1[nH]nc2c1C(c1cc(OC)ccc1F)C(C#N)=C(N)O2 (stereo unspecified)		3.55 µM (active)
COc1ccc(NC(=O)Cc2ccc(Cl)cc2)cc1S(=O)(=O)N1CCCCC1		14.1 µM (active)
CC(=O)c1c(C)cc(C)c(CSc2nc(C)cc(=O)[nH]2)c1C	-38.6	
CC1(C)Cc2nc(-c3ccccc3)nc(SCC(O)CO)c2CO1 (stereo unspecified)		12.6 µM (active)
CC(=O)N1CN(C2CCCC2)Cc2c1sc1c2CCCC1		6.31 µM (active)
CCN(CC(=O)Nc1ccc(S(=O)(=O)N2CCOCC2)cc1)Cc1ccccc1		10 µM (active)
CCC(=O)c1ccc(N2CCN(C(=O)c3cc([N+](=O)[O-])ccc3N3CCN(C)CC3)CC2)c(F)c1		11.2 µM (active)
